This passage reports inhibition results from ChEMBL document CHEMBL1961873, “Compounds: GSK PKIS; Assays: Nanosyn kinase panel” (2012).

For test [1], the target named is RAC-alpha serine/threonine-protein kinase (Homo sapiens) (UniProt P31749). To be noted: at 0.1 µM.
Test [2] shares this target. To be noted: at 1 µM.
In test [3] the target is RAC-beta serine/threonine-protein kinase (Homo sapiens) (UniProt P31751). To be noted: at 0.1 µM.
The target is the same in test [4]. To be noted: at 1 µM.
Test [5] concerns the target RAC-gamma serine/threonine-protein kinase (Homo sapiens) (UniProt Q9Y243). To be noted: at 0.1 µM.
Test [6] has the same target. To be noted: at 1 µM.
The target in test [7] is G protein-coupled receptor kinase 6 (Homo sapiens) (UniProt P43250). To be noted: at 0.1 µM.
Chain of G protein-coupled receptor kinase 6 (Homo sapiens) (P43250 whole entry, looked up): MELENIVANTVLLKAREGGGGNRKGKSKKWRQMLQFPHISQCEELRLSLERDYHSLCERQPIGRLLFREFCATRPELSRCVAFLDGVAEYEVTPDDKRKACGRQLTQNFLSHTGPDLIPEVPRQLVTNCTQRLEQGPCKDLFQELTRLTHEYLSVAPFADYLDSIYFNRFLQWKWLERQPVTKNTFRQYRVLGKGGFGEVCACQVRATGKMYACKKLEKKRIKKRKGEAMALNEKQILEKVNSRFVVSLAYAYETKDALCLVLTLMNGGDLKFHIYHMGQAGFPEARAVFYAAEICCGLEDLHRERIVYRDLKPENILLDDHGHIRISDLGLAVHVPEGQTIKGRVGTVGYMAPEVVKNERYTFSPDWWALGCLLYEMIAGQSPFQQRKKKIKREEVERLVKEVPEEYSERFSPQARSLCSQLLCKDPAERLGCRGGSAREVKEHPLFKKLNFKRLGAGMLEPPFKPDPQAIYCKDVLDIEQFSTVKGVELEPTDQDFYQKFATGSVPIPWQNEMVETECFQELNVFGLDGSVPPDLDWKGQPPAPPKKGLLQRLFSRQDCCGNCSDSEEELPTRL
Test [8] shares this target. To be noted: at 1 µM.
The target in test [9] is T1, Rhodopsin kinase GRK7 (Homo sapiens) (UniProt Q8WTQ7).
T1 sequence (whole entry): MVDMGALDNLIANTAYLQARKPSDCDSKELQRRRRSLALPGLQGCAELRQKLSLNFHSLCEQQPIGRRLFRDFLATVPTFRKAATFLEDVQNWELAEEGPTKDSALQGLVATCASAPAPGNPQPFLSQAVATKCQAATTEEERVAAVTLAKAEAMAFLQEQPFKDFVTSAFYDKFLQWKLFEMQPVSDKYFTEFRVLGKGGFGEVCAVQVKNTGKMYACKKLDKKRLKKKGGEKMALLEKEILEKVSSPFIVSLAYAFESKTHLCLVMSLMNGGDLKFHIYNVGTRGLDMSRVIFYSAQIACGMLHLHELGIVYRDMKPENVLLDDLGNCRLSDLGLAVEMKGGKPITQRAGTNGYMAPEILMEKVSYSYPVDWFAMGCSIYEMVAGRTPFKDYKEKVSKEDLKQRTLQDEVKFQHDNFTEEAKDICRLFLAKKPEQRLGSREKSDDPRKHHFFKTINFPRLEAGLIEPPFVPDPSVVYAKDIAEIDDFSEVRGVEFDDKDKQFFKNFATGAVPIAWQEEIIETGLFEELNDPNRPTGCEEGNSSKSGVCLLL
To be noted: at 0.1 µM.

The target of test [10] is T1, Rhodopsin kinase GRK7 (Homo sapiens). To be noted: at 1 µM.

Chain of RAC-beta serine/threonine-protein kinase (Homo sapiens) (P31751 whole entry): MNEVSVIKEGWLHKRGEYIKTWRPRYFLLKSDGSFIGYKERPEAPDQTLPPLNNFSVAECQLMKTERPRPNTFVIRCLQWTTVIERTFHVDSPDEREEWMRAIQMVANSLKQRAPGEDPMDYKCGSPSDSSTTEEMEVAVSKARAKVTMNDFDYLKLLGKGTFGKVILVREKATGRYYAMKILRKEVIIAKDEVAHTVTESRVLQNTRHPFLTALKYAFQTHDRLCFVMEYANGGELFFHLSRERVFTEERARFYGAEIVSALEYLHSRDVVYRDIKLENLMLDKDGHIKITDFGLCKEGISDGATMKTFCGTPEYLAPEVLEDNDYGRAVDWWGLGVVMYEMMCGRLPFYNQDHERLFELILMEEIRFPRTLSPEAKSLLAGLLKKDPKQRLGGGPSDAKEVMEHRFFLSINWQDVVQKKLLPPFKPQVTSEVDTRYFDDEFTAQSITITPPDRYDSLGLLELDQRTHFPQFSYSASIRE
Chain of RAC-alpha serine/threonine-protein kinase (Homo sapiens) (P31749 whole entry): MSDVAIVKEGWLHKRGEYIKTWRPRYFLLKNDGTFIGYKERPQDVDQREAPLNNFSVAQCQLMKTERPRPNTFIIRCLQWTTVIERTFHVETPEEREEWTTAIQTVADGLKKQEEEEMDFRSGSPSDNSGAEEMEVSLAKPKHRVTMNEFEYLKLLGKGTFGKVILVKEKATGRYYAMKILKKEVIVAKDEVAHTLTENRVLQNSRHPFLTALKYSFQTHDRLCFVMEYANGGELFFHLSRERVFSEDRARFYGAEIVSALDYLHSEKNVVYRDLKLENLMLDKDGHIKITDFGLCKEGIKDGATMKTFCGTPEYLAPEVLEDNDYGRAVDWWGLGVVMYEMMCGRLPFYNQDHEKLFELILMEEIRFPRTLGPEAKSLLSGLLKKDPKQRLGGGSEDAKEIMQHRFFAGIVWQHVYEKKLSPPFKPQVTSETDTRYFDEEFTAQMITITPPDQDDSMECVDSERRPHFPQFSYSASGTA
Chain of RAC-gamma serine/threonine-protein kinase (Homo sapiens) (Q9Y243 whole entry): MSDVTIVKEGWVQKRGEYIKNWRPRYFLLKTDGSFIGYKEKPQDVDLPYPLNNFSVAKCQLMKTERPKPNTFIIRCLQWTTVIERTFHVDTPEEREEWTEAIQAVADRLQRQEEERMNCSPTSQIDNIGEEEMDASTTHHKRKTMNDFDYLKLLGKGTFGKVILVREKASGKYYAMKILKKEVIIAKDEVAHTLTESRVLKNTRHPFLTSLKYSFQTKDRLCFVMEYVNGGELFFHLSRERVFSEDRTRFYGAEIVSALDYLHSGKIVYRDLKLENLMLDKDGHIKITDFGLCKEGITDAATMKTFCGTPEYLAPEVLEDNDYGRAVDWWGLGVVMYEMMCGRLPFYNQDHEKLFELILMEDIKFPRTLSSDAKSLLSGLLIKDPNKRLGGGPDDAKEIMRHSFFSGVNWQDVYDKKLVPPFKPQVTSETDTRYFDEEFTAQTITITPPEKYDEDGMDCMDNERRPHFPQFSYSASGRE

Broadly, the inhibition is the change of the read-out against control, counted positive when it falls. In the case of `O=C1Nc2ccccc2/C1=C/Nc1ccc2[nH]c(=O)[nH]c2c1`, the inhibition in test [1] came to 0.44%; in [2], 0.45%; in [3], 1.75%; in test [4] it was 2.21%; in test [5] it was 1%; in test [6], 1.86%. The inhibition in [7] was determined as 8.17%; in [8], 23.7%; in [9] it was 4.17%; in [10] it was 15.9%.
Take `CN(c1ccc(NC(=O)Nc2ccc(OC(F)(F)F)cc2)cc1)c1ccnc(Nc2cccc(S(N)(=O)=O)c2)n1`: the inhibition in [1] worked out at 0.77%; in test [2], 0.88%; in [3], 0.51%; in test [4], 1.22%; in [5], 0.16%; in test [6] it was 2.79%. The inhibition was -5.14% in test [7], -2.97% in test [8], 3.47% in test [9] and -1.66% in test [10].
As for `Nc1nccc(-c2c(-c3ccc(F)cc3)ncn2CCCN2CCOCC2)n1`, the inhibition in test [1] is 1.68%; in test [2], 1.55%; in [3], 2.52%; in [4], 0.79%; in test [5], 1.64%; in test [6] it was 3.69%. Besides, the inhibition in [7] is 4.54%; in test [8] it was 5.62%; in [9], 2.89%; in test [10], 8.32%.
`FC(F)(F)c1ccc(-c2nn3ncccc3c2-c2ccnc(Nc3ccc4c(c3)OCCO4)n2)cc1`: the inhibition in [1] was 0.91%; in test [2] it was 0.98%; in test [3] it was 0.17%; in test [4] it was 0.25%; in [5] it was -0.63%; in [6], -0.79%. The inhibition in test [7] is 1.14%; in test [8] it was 12.6%; in [9], 4.88%; in test [10] it was 11.6%.
With `CCS(=O)(=O)c1ccc(OC)c(Nc2nccc(N(C)c3ccc4c(C)n[nH]c4c3)n2)c1`, the inhibition in [1] amounted to 1.44%; in test [2] it was 1.19%; in test [3], 1.01%; in test [4] it was 2.53%; in test [5], 0.55%; in [6], 2.78%. The inhibition is -0.58% in test [7], 1.67% in [8], 9.6% in [9] and 1.83% in test [10].
For `CC(C)c1ccc(Nc2nccc(-c3cnn4ncccc34)n2)cc1`, the inhibition in test [1] was determined as 0.38%; in test [2], 0.64%; in test [3], 1.28%; in [4] it was 1.13%; in test [5], 1.09%; in test [6], 1.51%. Also, the inhibition in test [7] was determined as 4.74%; in test [8], 3.14%; in test [9] it was 2.17%; in test [10], 3.19%.
With `Cc1ccc2c(-c3ccnc(Nc4cccc(C(F)(F)F)c4)n3)c(-c3ccccc3)nn2n1`, the inhibition in test [1] was found to be 0.89%; in [2] it was 1.19%; in test [3], 0.8%; in [4], 2.31%; in [5], 0.73%; in [6], 4.19%. Further, the inhibition in test [7] came out at 2.15%; in test [8], 2.48%; in test [9], 10.5%; in test [10] it was 3.2%.
For `COc1cccc(-n2ncc3c(N/N=C/c4ccc(S(C)(=O)=O)cc4)ncnc32)c1`, the inhibition in test [1] was -3.17%; in [2], -2.91%; in test [3] it was -3.17%; in test [4], -2.73%; in test [5], -8.29%; in test [6], -3.66%. Besides, the inhibition is 1.17% in test [7], -1.78% in test [8], -0.35% in test [9] and 0.56% in [10].
In the case of `Cc1cc(-c2ccccn2)cc(C)c1/C=C/c1cncc(-c2nn[nH]n2)c1`, the inhibition in [1] came to 1.14%; in [2], 0.85%; in [3], 0.53%; in test [4], 1.57%; in [5], 2.14%; in [6], 2.17%. In addition, the inhibition in test [7] was 5.67%; in test [8], 1.26%; in test [9], 9.3%; in test [10], 7.66%.
With `Cc1ccc2c(-c3ccnc(Nc4ccc5c(c4)OCCO5)n3)c(-c3ccc(C(F)(F)F)cc3)nn2n1`, the inhibition in [1] is 1.37%; in test [2], 1.23%; in [3] it was 1.5%; in test [4], 1.65%; in [5] it was 1.43%; in test [6], -4.48%. The inhibition in [7] is 0.55%; in [8], 2.19%; in [9] it was 5.75%; in [10], 2.78%.
Consider `COc1cc2ncnc(Nc3ccc(C)c(O)c3)c2cc1OC`, for which the inhibition in test [1] stood at 0.49%; in test [2], 0.96%; in [3], 1.99%; in test [4] it was 1.77%; in test [5], 1.98%; in test [6], 1.76%. Besides, the inhibition turned out to be 6% in test [7], 5.91% in [8], 4.99% in test [9] and 7.5% in [10].
Regarding `C[C@@H](Oc1cc(-n2cnc3ccc(OCC4CCN(C)CC4)cc32)sc1C(N)=O)c1ccccc1C(F)(F)F`, the inhibition in test [1] is -0.94%; in test [2], -1.34%; in [3], -1.9%; in test [4], -0.71%; in test [5] it was -1.91%; in [6], 1.79%. Also, the inhibition is -1.55% in [7], -1.03% in test [8], 2.15% in [9] and -2.25% in [10].
`COC(=O)c1cncc(/C=C/c2c(C)cc(O)cc2C)c1`: the inhibition in test [1] was determined as 1.01%; in test [2], 0.52%; in test [3], 1.09%; in test [4], 1.16%; in test [5], 1.47%; in test [6], 1.17%. Further, the inhibition in test [7] is 7.47%; in [8], 9.38%; in test [9] it was 3.31%; in [10] it was 3.95%.
Take `CN(C)C(=O)O[C@H]1CN[C@H](C#Cc2cc3ncnc(Nc4ccc(OCc5cccc(F)c5)c(Cl)c4)c3s2)C1`: the inhibition in [1] is 0.44%; in test [2], 1.13%; in [3], 1.82%; in test [4], 1.59%; in test [5], 1.22%; in test [6], -1.3%. For the same compound, the inhibition in [7] was determined as 3.73%; in test [8], 0.78%; in test [9] it was 2.97%; in [10], 8.33%.
In the case of `Cc1ccc(Nc2ccnc(Nc3cccc(C(N)=O)c3)n2)cc1O`, the inhibition in [1] was -3.35%; in test [2], -2.06%; in [3] it was -1.66%; in test [4] it was -2.15%; in test [5], -2.03%; in [6] it was -1.07%. Further, the inhibition in [7] is 1.49%; in test [8], 6.26%; in test [9], 1.62%; in test [10], 0.17%.
As for `Nc1nccc(C#Cc2cncnc2Nc2ccc(OCc3cccc(F)c3)c(Cl)c2)n1`, the inhibition in [1] amounted to 1.34%; in test [2], 0.92%; in [3], 1.52%; in test [4] it was 1.54%; in test [5], 2.87%; in test [6], 1.85%. The inhibition in test [7] was 1.35%; in test [8], -4.58%; in test [9], 4.51%; in [10], 1.2%.
As for `COC(=O)Nc1nc2cc(Oc3ccc(NC(=O)Nc4cccc(Br)c4)cc3)ccc2[nH]1`, the inhibition in test [1] was 0.46%; in test [2], 0.17%; in [3] it was 1.35%; in test [4], 1.01%; in [5], 1.37%; in test [6] it was -2.06%. The inhibition in test [7] was found to be 4.28%; in [8] it was 6.2%; in [9], 3.16%; in test [10], 25.9%.
